This is a sample that favours compounds with a hit; in the whole collection about 7.6% have one here.
Tau fil binding – tau filament binding; P10636; recombinant tau filaments, thioflavin S fluorescence, 15 h; filaments grown with octadecylsulfate alongside compound; Potency, µM (highest dose often 57.1 µM); 2% of 71,000 active; AID 596;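 note: actives lower thioflavin S fluorescence by blocking filaments or displacing dye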
Target sequence (P10636 whole entry, looked up): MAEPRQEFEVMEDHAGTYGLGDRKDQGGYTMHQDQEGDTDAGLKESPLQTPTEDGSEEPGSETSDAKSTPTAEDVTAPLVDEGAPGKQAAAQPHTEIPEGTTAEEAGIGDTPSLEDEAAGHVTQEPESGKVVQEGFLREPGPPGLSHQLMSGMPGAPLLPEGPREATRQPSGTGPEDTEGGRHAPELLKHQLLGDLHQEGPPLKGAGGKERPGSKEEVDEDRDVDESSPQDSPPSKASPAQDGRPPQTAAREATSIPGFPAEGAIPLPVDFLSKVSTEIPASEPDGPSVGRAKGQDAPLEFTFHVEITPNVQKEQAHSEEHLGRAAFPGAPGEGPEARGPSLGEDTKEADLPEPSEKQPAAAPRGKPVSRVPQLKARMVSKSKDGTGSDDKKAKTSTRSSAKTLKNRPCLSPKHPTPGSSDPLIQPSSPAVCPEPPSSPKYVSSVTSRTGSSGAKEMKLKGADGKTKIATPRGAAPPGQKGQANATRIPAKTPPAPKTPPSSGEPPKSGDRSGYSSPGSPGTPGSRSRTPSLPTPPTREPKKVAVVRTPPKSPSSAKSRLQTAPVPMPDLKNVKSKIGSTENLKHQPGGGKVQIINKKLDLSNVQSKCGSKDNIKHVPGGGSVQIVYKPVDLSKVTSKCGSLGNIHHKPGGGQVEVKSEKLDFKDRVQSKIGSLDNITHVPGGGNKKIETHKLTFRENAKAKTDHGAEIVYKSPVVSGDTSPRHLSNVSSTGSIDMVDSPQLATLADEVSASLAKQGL
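Recombinant tau protein (human, 1 uM final) plus 30 uM ODS in HEPES pH 7.4 with NaCl, DTT and thioflavine S. Compound present from the start; fluorescence at 510 nm after 15 h, 37 C.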
ERK AVP block – inhibitors of vasopressin-stimulated ERK signaling pathway; HEK293-V1b, vasopressin-stimulated pERK AlphaScreen; Potency, µM (top dose mostly 57.5 µM), usual class: inhibitors; 0.99% of 72,000 active; AID 995; note: nearly all actives have a fitted effect of over 55% in size
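HEK293 cells stably expressing V1b receptor, preincubated 30 min at 37 °C with compound, then stimulated 5 min with 25 nM vasopressin. Phospho-ERK by AlphaScreen SureFire after 5 h RT; normalized to DMSO and vasopressin; AC50 by Hill fit.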
HEK293 cAMP ctrl – raises cAMP in parental HEK293 cells, TSHR agonist counter-screen | parental HEK293 CNG cAMP sensor, membrane potential fluorescence | Potency, µM (titrated, usually from 57.1 µM), hits mostly activators | 2.5% of 73,000 active | AID 938; note: nearly all actives have a fitted effect of over 55% in size
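Counterscreen for endogenous-receptor signalling: CNG-channel HEK 293 cells report cAMP rise by membrane depolarization. After 60 min dye equilibration with 100 uM RO 20-1724, compounds incubated 30 min before bottom-read fluorescence at 590 nm.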
CRE-bla Fsk – CRE-bla signaling modulation under forskolin stimulation. 2.5% of 71,000 active. AID 662. CHO CRE-bla reporter (cAMP response element driving beta-lactamase), forskolin EC10, beta-lactamase ratio. Potency, µM (series often up to 38.2 µM), most hits filed as activators; active = well fitted activation curve with a large enough effect in the signal ratio, with a control signal flat, not every such curve was filed as active; inconclusive = small, poorly fitted or top-dose-only effect, or effect the other way, or a change in a side signal; the % refers to the signal ratio
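CRE-bla CHO cells stimulated with EC10 NKH 477 (water-soluble forskolin) and compound titrations, 3 h at 37C; beta-lactamase read with CCF4 after 2 h at room temperature. Activity from 460/530 nm emission ratio, AC50 values for positive or negative modulation.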
TSHR ag – TSH receptor (human) agonism | P16473 | HEK293-CNG-TSHR cells (CNG channel as cAMP sensor), membrane potential dye, cAMP | Potency, µM (series often up to 57.1 µM), most hits filed as activators | 0.48% of 73,000 active | AID 926; active = well fitted activation curve with a large enough effect in the main read-out, with a control signal flat, not every such curve was filed as active; inconclusive = small, poorly fitted or top-dose-only effect, or a change in a side signal; inactive = no such curve, though single readings can be large or run the other way; reference of the percent scale not stated here;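 note: the control signal comes from parental cells without the receptor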
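cAMP rise detected as CNG-channel membrane depolarization by fluorescent dye (emission 590 nm), 30 min after compound, following 60 min dye loading containing 100 uM RO 20-1724 at room temperature. Cells: TSHR/CNG HEK 293, with parental CNG HEK 293 as control.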
Each line names hits and unclear results; the compound was inactive in the other large screens; ! = a repeat was not active. Unless noted, calls come from the whole dose curve; as a rule, active = well fitted curve in the direction sought with a large enough effect; inconclusive = small, poorly fitted or top-dose-only effect, or another doubt; inactive = no such curve, though single readings can be large; an effect the other way counts as inactive or inconclusive.

Cc1ccc(-n2c(SCC(=O)Nc3ccc4c(c3)OCCO4)nnc2-c2ccco2)cc1	CRE-bla Fsk inconclusive, TSHR ag 25.1µM
CCOC(=O)N/N=C1/C[C@@H](O)[C@@H](O)[C@@H]2[C@@H]3C(=O)N(Cc4ccccc4)C(=O)[C@H]3CC[C@H]12	none (no result: Tau fil binding, CRE-bla Fsk)
Cc1ccc2c(c1)NC(=O)C(CC(=O)NCCCN1CCCC1)O2 (stereo not given)	none
CCc1ccc(-c2nnn(CCC(=O)OC)n2)cc1	HEK293 cAMP ctrl 7.94µM, TSHR ag inconclusive
Cc1ncc(CSC(=N)N)n1Cc1ccccc1	none
Clc1ccc(Cn2nnc(-c3ccc(CN4CCOCC4)cc3)n2)cc1	HEK293 cAMP ctrl 32µM, TSHR ag inconclusive
COc1ccc2c3c(ccc2c1)N[C@H](C(=O)O)CC3	none
COc1ccc(Oc2ncc3nc(-c4ccc(OC)cc4)c(=O)n(CCC#N)c3n2)cc1	HEK293 cAMP ctrl inconclusive, CRE-bla Fsk inconclusive, TSHR ag inconclusive
COc1ccc(N=c2oc3c(OC)cccc3cc2C(=O)NCc2ccco2)cc1OC	Tau fil binding 1.26µM, CRE-bla Fsk inconclusive
O=C(CSc1nnnn1Cc1ccccc1)c1ccccc1	HEK293 cAMP ctrl 31.6µM, TSHR ag inconclusive
Cc1ccc(CCNC(=O)c2coc3nc4ccccc4nc23)cc1	HEK293 cAMP ctrl 20µM, CRE-bla Fsk inconclusive, TSHR ag inconclusive
CCN(CC)c1ccc(NC(=O)Nc2cccc(C(C)=O)c2)cc1	Tau fil binding 20µM, ERK AVP block inconclusive
CCOC(=O)C1=C(N)OC2=C(C(=O)CC(C)(C)C2)C1c1ccco1 (stereo not given)	HEK293 cAMP ctrl 25µM, TSHR ag inconclusive
CCN(CC)S(=O)(=O)c1cc(C(=O)Nc2nncs2)c(Cl)cc1Cl	ERK AVP block 31.6µM, CRE-bla Fsk inconclusive (no result: TSHR ag)
C=CCn1c(SCc2ccc(Cl)cc2)nc2c1c(=O)[nH]c(=O)n2C	CRE-bla Fsk 10µM
COc1ccc(-c2nc(C#N)c(N3CCCCCC3)o2)cc1OC	ERK AVP block inconclusive, CRE-bla Fsk 1.3µM (no result: TSHR ag)
CN(C)c1ncc2nc(-c3cccs3)c(=O)n(CCC#N)c2n1	ERK AVP block inconclusive, CRE-bla Fsk inconclusive
COc1cccc(-c2cc(NCc3cccc(C)c3)ncn2)c1	ERK AVP block inconclusive, HEK293 cAMP ctrl inconclusive, CRE-bla Fsk 5.01µM, TSHR ag inconclusive
COc1cccc(Nc2ncc3ncc(=O)n(CCc4ccccc4)c3n2)c1	ERK AVP block inconclusive, CRE-bla Fsk inconclusive
COC(=O)[C@@]1(Cc2ccc(F)cc2)[C@H]2c3cc(C(=O)N(C)C)n(CCc4ccc(O)c(O)c4)c3C[C@H]2CN1C(=O)c1ccccc1	CRE-bla Fsk inconclusive
O=c1[nH]c(=O)n(C2CC(O)C(CO)O2)cc1C(F)(F)F (stereo not given)	none (no result: Tau fil binding, HEK293 cAMP ctrl, CRE-bla Fsk, TSHR ag)
COc1cc2c(cc1OC)-c1nncn1C(C)(C)C2	CRE-bla Fsk 12.6µM
COc1ccccc1NC(=O)CN1CCC(n2nnc3cc(F)ccc32)CC1	CRE-bla Fsk inconclusive
CCOC(=O)COc1cccc2c(=O)n(CC(=O)N3CCc4ccccc43)ccc12	Tau fil binding 16µM (no result: ERK AVP block)
C=CCn1c(SCc2c(C)noc2C)nc2sc3c(c2c1=O)CCCCC3	CRE-bla Fsk 2.5µM
C1CCCC1	none
O=C(Nc1ccc(Cl)cc1)Nc1ccc2c(c1)N1CCN=C1S2	ERK AVP block 32µM, CRE-bla Fsk inconclusive
C#CCCCO/N=C1/C[C@@H](O)[C@@H](O)[C@@H]2[C@@H]3C(=O)N(C4CCCCC4)C(=O)[C@H]3CC[C@@H]12	none (no result: Tau fil binding, CRE-bla Fsk)
CCN(Cc1cc2ccccc2[nH]c1=O)S(=O)(=O)c1ccccc1	Tau fil binding 12.6µM, CRE-bla Fsk inconclusive
N#Cc1nc(-c2ccco2)oc1N1CCc2ccccc2C1	ERK AVP block inconclusive, HEK293 cAMP ctrl 25µM, TSHR ag inconclusive
O=C(N/N=C\c1ccccc1O)c1ccccc1O	Tau fil binding 31.6µM, ERK AVP block inconclusive, CRE-bla Fsk inconclusive
c1ccc(-c2nc3nc4ccccc4nc3n2Cc2ccco2)cc1	Tau fil binding 12.6µM, HEK293 cAMP ctrl 10µM, CRE-bla Fsk inconclusive, TSHR ag inconclusive
CCN(CCCn1c(=S)[nH]c2ncccc2c1=O)c1ccccc1	CRE-bla Fsk inconclusive
Oc1ccc(N2CCN(c3ncnc4sc5c(c34)CCC5)CC2)cc1	ERK AVP block inconclusive (no result: TSHR ag)
COc1ccc(C(=O)N2CCC3(CC2)CN(c2ccncc2)C3)cc1	none
COC(=O)[C@@H]1CC[C@H](C)[C@@H](c2ccc(C)cc2)N1C(=O)c1ccc(/C=N\O[C@@H](C)CN2CCCc3nc(C)c(C)cc32)cc1	none (no result: Tau fil binding, CRE-bla Fsk)
COc1ccc(Cc2nnc(SCc3c(C)noc3C)n2C2CCCCC2)cc1OC	HEK293 cAMP ctrl inconclusive, TSHR ag inconclusive
O=C1c2ccccc2C(Cc2ccnc(F)c2)(Cc2ccnc(F)c2)c2ccccc21	HEK293 cAMP ctrl 0.25µM, TSHR ag inconclusive (no result: Tau fil binding, CRE-bla Fsk)
CC1Cn2c(nnc2-c2ccc(F)cc2)S1 (stereo not given)	HEK293 cAMP ctrl 4µM, TSHR ag inconclusive (no result: ERK AVP block)
Cc1ccc2c(c1)NCCO2	Tau fil binding 31.6µM
Cc1ccccc1C(=O)NCc1ccncc1	ERK AVP block 25µM
COc1ccc(-c2nc3cnc(Nc4cccc(OC)c4)nc3n(Cc3cccs3)c2=O)cc1	CRE-bla Fsk inconclusive
CC(C)c1nc2oc3c(NCC4CCCO4)ncnc3c2c2c1COC(C)(C)C2 (stereo not given)	ERK AVP block inconclusive, CRE-bla Fsk 1µM
CN(C)CCCNc1cc(O)c2c(c1O)C(=O)c1ccccc1C2=O	Tau fil binding 1µM
CC(=O)c1cccc(NC(=O)c2cc(-n3cnnc3)ccc2Cl)c1	none
N#Cc1cccc(NC(=O)N2CC[C@@]3(CCCN(S(=O)(=O)c4ccccc4)C3)C2)c1	ERK AVP block inconclusive (no result: TSHR ag)
CSc1nnc2n(-c3ccccc3)c(=O)c3c4c(sc3n12)CCC4	CRE-bla Fsk 2.51µM
COc1ccc(-c2cn3c(C)c(C(=O)Nc4cccc(NC(C)=O)c4)sc3n2)cc1	none
Cc1nn(Cc2ccccc2)c(Cl)c1C(=O)OCc1nnc(-c2ccc(Cl)cc2)o1	HEK293 cAMP ctrl 25.1µM, TSHR ag inconclusive
O=C(Nc1ccccc1)N1CCCC2(CCN(C(=O)c3cccc(F)c3)CC2)C1	TSHR ag 25µM
C=CCc1c(C)nc(SCc2nc3ccccc3c(=O)[nH]2)[nH]c1=O	CRE-bla Fsk 10µM
COc1cccc(-c2nc(N(C)Cc3ccco3)c3ccccc3n2)c1	HEK293 cAMP ctrl inconclusive, CRE-bla Fsk inconclusive, TSHR ag inconclusive
COc1cccc(Cn2c(=O)c(CCc3ccccc3)nc3cnc(N4CCN(C)CC4)nc32)c1	CRE-bla Fsk inconclusive
N#Cc1nc(-c2ccccc2)oc1N1CCCCC1	HEK293 cAMP ctrl inconclusive, CRE-bla Fsk inconclusive, TSHR ag inconclusive
O=C1CCCC2=C1C(c1ccco1)Nc1ccc(C(=O)c3ccccc3)cc1N2 (stereo not given)	Tau fil binding 6.31µM, ERK AVP block inconclusive, CRE-bla Fsk inconclusive
Cc1ccc(OC[C@H](O)[C@H](C)NC(C)C)c2c1CCC2	Tau fil binding inconclusive, HEK293 cAMP ctrl 40µM!, CRE-bla Fsk inconclusive, TSHR ag inconclusive

Bioassay records as filed in PubChem.
